Several values for one entry are separate records, joined by “and”; a condition that tells them apart may be missing. Equal entries are not always repeated. Results filed as inconclusive are left out. Activity calls are given as the source filed them. Calls follow the shape of the dose curve; as a rule, active = well fitted inhibition curve with a large enough effect; inconclusive = small, poorly fitted or top-dose-only effect; inactive = flat fitted curve, though single readings scatter.

Holding throughout (assay): qHTS profiling for inhibitors of Plasmodium falciparum proliferation (AID 504749); also: nearly all actives have a fitted effect of over 60% in size
What all share (conditions): P. falciparum in erythrocytes, SYBR Green DNA, 72 h; series mostly up to 28.7 µM

In test [1] the test system is P94_40. In short, it runs like this:
(§1)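 SYBR Green fluorescence of parasite DNA, read after lysis and overnight dark incubation, measured growth over 72 h in erythrocyte culture at 0.3% parasitemia and 2.5% hematocrit. Data normalised to DMSO and 0.29 uM artemisinin, with plate-drift correction.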

The subject of test [2] is PAD. The method, boiled down: as §1
Test [3] concerns PC15. The method, boiled down: as §1
Test [4] deals with PC26. The method, boiled down: as §1
Test [5] concerns PC49. The method, boiled down:
as §1

Test [6] has as its system SC27B. The method, boiled down: as §1
Test [7] deals with TAB109. In short, it runs like this:
as §1

Test [8] relates to TAB113. The method, boiled down:
as §1

The subject of test [9] is TAB165. In short, it runs like this:
as §1

In test [10] the test system is W2. In short, it runs like this:
as §1
Potency is read from the fitted curve at half-maximal effect.

On to `C[C@]12CC[C@H]3[C@@H](CC=C4C[C@@H](O)CC[C@@]43C)[C@@H]1CC[C@@H]2O`, for which the Potency entry in [1], in [2], in test [3], in test [4], in test [5] and in [6] was “inactive” each time. Further, the Potency result in [7], in [8], in [9] and in test [10] was “inactive” throughout.
As for `NCc1cccnc1`, the Potency entry in [1], in test [2], in test [3], in test [4], in [5] and in [6] was “inactive” each time. In addition, the Potency entry in test [7], in test [8], in test [9] and in [10] was “inactive” in each case.
Take `O=c1n(Cl)c(=O)n(Cl)c(=O)n1Cl`: the Potency result in [1], in [2], in test [3], in test [4], in test [5] and in test [6] was “inactive” throughout. The Potency result in [7], in [8], in test [9] and in [10] was “inactive” in each case.
Consider `C[N+]1(CCC(C(N)=O)(c2ccccc2)c2ccccc2)CCCCC1`, for which the Potency entry in [1], in [2], in test [3], in test [4], in test [5] and in [6] was “inactive” in each case. In addition, the Potency result in test [7], in test [8], in [9] and in test [10] was “inactive” in each case.
Take `COC(=O)C1=CCCN(C)C1`: the Potency result in [1], in test [2], in test [3], in [4], in [5] and in test [6] was “inactive” throughout. The Potency result in test [7], in [8], in test [9] and in test [10] was “inactive” in each case.
`CC[n+]1c(-c2ccccc2)c2cc(N)ccc2c2ccc(N)cc21`: the Potency is 70.8 nM (active) and 355 nM (active) in test [1]; 199 nM (active) and 316 nM (active) in test [2]; 251 nM (active) and 891 nM (active) in [3]; 1.51 µM (active) and 2.13 µM (active) in test [4]; 178 nM (active) and 316 nM (active) in [5]; 126 nM (active) and 355 nM (active) in [6]. The Potency in test [7] is 70.8 nM (active) and 158 nM (active); in [8], 100 nM (active) and 316 nM (active); in test [9] it was 17.8 nM (active) and 224 nM (active); in test [10], 21.3 nM (active) and 37.9 nM (active).
For `COP(=O)(OC)OC=C(Cl)Cl`, the Potency result in [1], in test [2], in [3], in test [4], in [5] and in test [6] was “inactive” throughout. For the same compound, the Potency entry in test [7], in [8] and in [9] was “inactive” throughout. In addition, the Potency in test [10] is 10700 nM (active).
With `CN(C)C(=S)SSC(=S)N(C)C`, the Potency in test [1] was 2 µM (active); in test [2] it was 2 µM (active); in test [3] it was 3.16 µM (active); in test [4] it was 3.79 µM (active); in test [5], 11.2 µM (active); in test [6], 6.31 µM (active). In addition, the Potency in [7] is 1.58 µM (active); in test [8], 3.98 µM (active); in test [9], 2.51 µM (active); in test [10], 849 nM (active).
On to `CCC1(c2ccccc2)CCC(=O)NC1=O` (stereo unspecified), for which the Potency entry in test [1], in test [2], in test [3], in [4], in [5] and in test [6] was “inactive” each time. Besides, the Potency entry in [7], in test [8] and in test [9] was “inactive” throughout.
For the compound `CC(C)C(Br)C(=O)NC(N)=O` (stereo unspecified), the Potency result in test [1], in [2], in test [3], in test [4], in test [5] and in test [6] was “inactive” throughout. Further, the Potency result in test [7], in [8], in test [9] and in [10] was “inactive” throughout.
Turning to `O=C(CCCN1CCC(n2c(=O)[nH]c3ccccc32)CC1)c1ccc(F)cc1`, the Potency was 0.891 µM (active) in test [1]; 1.12 µM (active) in [2]; 1.26 µM (active) in test [3]; 2.56 µM (active) in test [4]; 2.82 µM (active) in [5]; 2 µM (active) in test [6]. Moreover, the Potency in [7] was 1 µM (active); in test [8] it was 1.26 µM (active); in test [9], 1 µM (active); in test [10] it was 642 nM (active).
With `CN1C(=O)CN=C(c2ccccc2)c2cc([N+](=O)[O-])ccc21`, the Potency result in [1], in [2], in [3], in test [4], in test [5] and in test [6] was “inactive” throughout. The Potency result in [7], in test [8], in test [9] and in test [10] was “inactive” each time.
Consider `C[C@]12Cc3nonc3C[C@@H]1CC[C@@H]1[C@@H]2CC[C@@]2(C)[C@H]1CC[C@]2(C)O`, for which the Potency entry in [1], in test [2], in test [3], in test [4], in test [5] and in [6] was “inactive” in each case. For the same compound, the Potency entry in [7] and in test [8] was “inactive” each time.
Consider `Cc1ncc2n1-c1ccc(Cl)cc1C(c1ccccc1F)=NC2`, for which the Potency entry in test [1], in [2], in test [3], in test [4], in test [5] and in test [6] was “inactive” in each case. Further, the Potency entry in [7], in [8], in test [9] and in test [10] was “inactive” in each case.
`CNC(=O)NC(O)C(Cl)(Cl)Cl` (stereo unspecified): the Potency entry in test [1], in test [2], in [3], in test [4], in test [5] and in test [6] was “inactive” each time. Also, the Potency entry in [7], in test [8], in [9] and in [10] was “inactive” throughout.
For the compound `COc1ccc(C(=O)N2CCCC2=O)cc1`, the Potency result in test [1], in [2], in test [3], in test [4], in test [5] and in [6] was “inactive” in each case. Moreover, the Potency entry in test [7], in [8], in test [9] and in [10] was “inactive” throughout.
In the case of `CCC1(CC)C(=O)NC(=O)NC1=O`, the Potency result in test [1], in test [2], in [3], in test [4], in test [5] and in test [6] was “inactive” each time. The Potency result in test [7], in [8] and in test [9] was “inactive” each time.
Regarding `CCS(=O)(=O)C(C)(C)S(=O)(=O)CC`, the Potency entry in test [1], in test [2], in test [3], in test [4], in [5] and in [6] was “inactive” each time. Further, the Potency result in test [7], in test [8], in [9] and in test [10] was “inactive” each time.

(Values after PubChem BioAssay (NCATS).)
